Here are results for 58 compounds from PubChem BioAssay AID1817 (Sanford-Burnham Center for Chemical Genomics, 2009).

Several values for one entry are separate records, joined by “and”; a condition that tells them apart may be missing. Equal values may be shown once. About 50 (0.02%) of roughly 290,000 compounds were called active. Shown is part of a subset that was picked to be rich in actives. Potency and affinity values are given separately. Unmarked numbers belong to inactive results.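 How the source made its calls: active means displacement of at least 50% at 20 µM, with a fluorescence ratio check between 0.3 and a set limit; inactive means the rest.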

The assay deals with E3 ubiquitin-protein ligase SIAH1 (Homo sapiens) (UniProt Q8IUQ4). In words: blockers of Siah-1 interaction with plectin peptide – biochemical, fluorescence polarization, rhodamine-plectin, uHTS, primary screen (AID 1817).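 Further: plate controls were Siah plus tracer with DMSO for no effect and tracer alone without Siah for full effect.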 The following applies: Siah-1 / rhodamine-plectin peptide fluorescence polarization; at 20 µM; stronger effect = higher value.
Sequence of E3 ubiquitin-protein ligase SIAH1 (Homo sapiens) (Q8IUQ4 whole entry, looked up): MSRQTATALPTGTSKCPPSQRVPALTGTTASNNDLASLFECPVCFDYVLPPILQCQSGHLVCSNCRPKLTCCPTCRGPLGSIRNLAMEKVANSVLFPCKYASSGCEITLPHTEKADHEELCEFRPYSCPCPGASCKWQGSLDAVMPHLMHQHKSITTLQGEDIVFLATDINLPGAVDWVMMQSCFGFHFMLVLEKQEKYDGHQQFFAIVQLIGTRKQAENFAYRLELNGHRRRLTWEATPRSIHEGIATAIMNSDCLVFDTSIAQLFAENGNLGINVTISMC
`CC12CCC(C(=O)N(NC(=O)c3ccc(O)cc3)C1=O)C2(C)C` (stereo not drawn): the displacement was -2.6%.
With `O=C(Nc1ccc(Br)cc1)c1ccc(N2C(=O)C3CC=C(Cl)CC3C2=O)cc1` (stereo not drawn) the figure was -0.2%.
With `CCOCCCNc1nc2c(C)cccn2c(=O)c1/C=C1\SC(=S)N(C(C)CC)C1=O` (stereo not drawn) the figure was 53.2% (active).
With `CN1CCN(C(=O)c2cn(-c3ccccc3)nc2-c2cccnc2)CC1` the figure was -0.3%; with `COc1cc2ncnc(NCc3ccccc3C)c2cc1OC`, 4.9%; with `COc1cc(/C=C(\C#N)c2nc(-c3cc4ccccc4oc3=O)cs2)ccc1O`, 2.9%.
`C=CCc1cccc2cc(C(=O)Nc3ccc(NC(C)=O)cc3)c(=O)oc12`: the displacement is 9.1%.
The value for `O=C(CNC(=O)c1ccccc1F)NC1CCN(Cc2ccccc2)CC1` was -3.7%; that for `CCOc1ccccc1-c1c2cc(O)c(=O)cc-2oc2cc(O)c(O)cc12` was 61.3% (active).
The value for `CC(=O)Nc1ccc(N=Cc2c(O)ccc3ccccc23)cc1` was -0.3%; that for `CC(NC(=O)C1CCCN(S(=O)(=O)c2cccs2)C1)c1ccccc1` (stereo not drawn) was 0.2%.
With `O=C(O)CCNc1cc(N2CCN(C(=O)c3ccco3)CC2)c2noc3c2c1C(=O)c1ccccc1-3` the figure was 63%; with `COc1ccccc1N(CC(=O)NCCSc1ccc(Cl)cc1)S(C)(=O)=O`, -0.3%; with `CC(C)(C)c1ccc(C(CC(=O)O)NC(=O)Cc2ccccc2)cc1` (stereo not drawn), 1.2%.
As to `O=c1[nH]n(-c2ccccc2)c(=O)c2ccccc12`, the displacement was 0%.
In the case of `Cc1nc(NC(=S)NC(=O)c2cncc(Br)c2)ccc1Br`, the displacement was -7%.
The value for `C/C(=N\OC(=O)Nc1ccccc1)c1cnn(-c2cc(C(F)(F)F)cc(C)n2)c1C` was 5.7%; that for `CN(CC(=O)Nc1cccc(F)c1)C(=O)c1ccc(-c2ccc(Cl)cc2)o1` was 4.6%.
With `COc1cccc(OCc2cc(C(=O)NC3CCOCC3)no2)c1` the figure was 1.4%; with `O=C(/C=C/c1ccc(OCCCF)cc1)NCc1ccc(Cl)cc1`, 33.7%.
The value for `COc1cc(NS(=O)(=O)c2ccc(NC(=O)/C(=C/c3ccccc3Cl)NC(=O)c3ccccc3)cc2)nc(OC)n1` was 13.9%.
On to `Cn1cc(NC(=O)OCc2ccc(Cl)cc2)c(C(F)(F)F)n1`, for which the displacement is 1.5%.
With `Cc1ccc(O)c(N=Cc2cc(Cc3ccccc3)cc([N+](=O)[O-])c2O)c1` the figure was 22.9%.
The value for `CC1=C(C#N)c2nc(N)c(C#N)c(C)c2/C1=C\c1ccc(C)cc1` was -2.8%; that for `Cc1ccc(-n2nnc3c(=O)n(CC(=O)NCC4CCCO4)cnc32)cc1` (stereo not drawn) was -0.3%.
With `Cc1cc(/C=C2\NC(=O)NC2=O)c(C)n1-c1ccc(N2CCOCC2)cc1` the figure was -9.1%.
Take `CN1C(=O)NC(c2cccc([N+](=O)[O-])c2)C2=C1CCCC2=O` (stereo not drawn): the displacement was 3%.
With `Cc1ccsc1C=Nc1ccc(O)cc1` the figure was 55.3% (active).
With `Cc1nc(N)sc1-c1csc(Nc2ccccc2)n1` the figure was 3.2%; with `CCc1nnc(NS(=O)(=O)c2ccc(NC(=S)NC(=O)/C=C/c3cccs3)cc2)s1`, 15.5%.
For `COC(=O)c1ccc2c(=O)n(CCCN3CCCC3=O)c(=S)[nH]c2c1`, the displacement was -3.7%.
With `Cc1ccc(S(=O)(=O)N2CCN(c3cccc(C)c3)CC2)cc1` the figure was 12.1%; with `O=C(O)c1ccc(NS(=O)(=O)c2ccc(C(=O)Nc3ccccc3)cc2)cc1`, -5.7%.
With `O=S(=O)(c1ccc(Cl)cc1)N1CCN(C2CCN(Cc3ccccc3)CC2)CC1` the figure was 3%.
The value for `COc1ccc2c(c1O)C(=O)c1ccccc1C2=O` was 2.4%; that for `Cc1cccc(C(=O)NNC(=O)c2ccc(S(=O)(=O)N3CCOCC3)cc2)c1` was -3.9%.
With `COc1cccc(C(=O)N2CCN(Cc3ccccc3Br)CC2)c1`, the displacement was 3.1%.
With `CC1=C([N+](=O)[O-])C(c2ccccc2)NC(=O)N1` (stereo not drawn) the figure was -5.5%.
The value for `CN(CCOc1ccccc1)S(=O)(=O)c1ccc2oc3ccccc3c2c1` was 2.8%; that for `CCO/C=C1/C(=O)N(CC)c2ccccc21` was -7.3%; that for `Cc1ccc(N=Cc2sccc2C)cc1C` was 1.9%.
With `CCN1C(=C(C#N)C#N)C=Cc2ccccc21` the figure was 8.2%.
Regarding `COCCNC(=O)CSc1nc2cc(OC)c(OC)cc2c(=O)n1Cc1ccc(OC)cc1`, the displacement was 0.2%.
The value for `COc1cc([N+](=O)[O-])ccc1NC(=S)Nc1cccc(C(=O)O)c1` was -2.6%.
With `CCOC(=O)CNC(=S)N(Cc1cccs1)C1CCCC1` the figure was 0.7%; with `Cc1cccc(C)c1NC(=O)C1CCCN1S(=O)(=O)c1ccc2c(c1)n(C)c(=O)c(=O)n2C` (stereo not drawn), 2.2%.
The value for `C=CCNC(=S)Nc1ccc2nsnc2c1` was 52.1% (active); that for `C[C@@H](C[C@@H](O)[C@H](O)C(C)(C)O)[C@@H]1CC[C@]2(C)C3=CC[C@H]4C(C)(C)C(=O)CC[C@]4(C)[C@H]3CC[C@@]12C` was 2.8%; that for `O=C(Cn1cnc2c(cnn2-c2ccccc2)c1=O)N1CCN(c2ccc(F)cc2)CC1` was 0.6%.
Take `CC(C)COC(=O)c1ccc2c(c1O)C(=O)c1ccccc1C2=O`: the displacement was 4.6%.
With `CCCN1C(=O)/C(=c2\s/c(=C3\C=Cc4ccccc4N3CC)c(=O)n2-c2ccccc2)SC1=S` the figure was -1.6%; with `CCCOc1ccc(C(=O)CCC(=O)OCC(=O)Nc2cc(C)on2)cc1`, -2.7%; with `CCO/C=C1/C(=O)N(Cc2ccccc2)C(=O)c2ccccc21`, 55.6% (active).
The value for `CCc1nnc(NC(=O)c2ccc(COc3ccccc3Cl)o2)s1` was 5.6%; that for `Oc1c(/C=N/Nc2cccc3cccnc23)ccc2ccccc12` was 93.1% (active); that for `CCOC(=O)CN1C(=O)CN(c2ccc(C)cc2)C1=O` was 5.5%.
The value for `Cc1c2cc(O)c(=O)cc-2oc2cc(O)c(O)cc12` was 70.1% and 99.1%.
Take `O=C(NCc1ccccc1)c1cc(-c2cccs2)on1`: the displacement is -1.2%.
